# Test results published in article PMC11062922 (Nature Chemical Biology, 2023).
# Read-outs that look alike come from different tables or passages of the source.
# Legend:
# Parameters in all cases: species or system human, MV4-11 + K-562 + COLO205 + SK-N-BE2 + OVCAR-8
# CDK7 = conditions: read-out: apparent Kd; compound concentrations:100 nM and 1000 nM (sheet 'Samples'); n = 1
# CDKL5 = conditions: read-out: apparent Kd; compound concentrations:100 nM and 1000 nM (sheet 'Samples'); n = 1
# ERCC2 = conditions: read-out: apparent Kd; compound concentrations:100 nM and 1000 nM (sheet 'Samples'); n = 1
# FER = conditions: read-out: apparent Kd; compound concentrations:100 nM and 1000 nM (sheet 'Samples'); n = 1
# FLT3 = conditions: read-out: apparent Kd; compound concentrations:100 nM and 1000 nM (sheet 'Samples'); n = 1
# LATS1 = conditions: read-out: apparent Kd; compound concentrations:100 nM and 1000 nM (sheet 'Samples'); n = 1
# MARK4 = conditions: read-out: apparent Kd; compound concentrations:100 nM and 1000 nM (sheet 'Samples'); n = 1
# MYLK3 = conditions: read-out: apparent Kd; compound concentrations:100 nM and 1000 nM (sheet 'Samples'); n = 1
# PLK4 = conditions: read-out: apparent Kd; compound concentrations:100 nM and 1000 nM (sheet 'Samples'); n = 1
# PRKAA1 = conditions: read-out: apparent Kd; compound concentrations:100 nM and 1000 nM (sheet 'Samples'); n = 1
# PRKCD = conditions: read-out: apparent Kd; compound concentrations:100 nM and 1000 nM (sheet 'Samples'); n = 1
# PRKCQ = conditions: read-out: apparent Kd; compound concentrations:100 nM and 1000 nM (sheet 'Samples'); n = 1
# PRKD2 = conditions: read-out: apparent Kd; compound concentrations:100 nM and 1000 nM (sheet 'Samples'); n = 1
# PTK2B = conditions: read-out: apparent Kd; compound concentrations:100 nM and 1000 nM (sheet 'Samples'); n = 1
# PTK2 = conditions: read-out: apparent Kd; compound concentrations:100 nM and 1000 nM (sheet 'Samples'); n = 1
# RPS6KA6 = conditions: read-out: apparent Kd; compound concentrations:100 nM and 1000 nM (sheet 'Samples'); n = 1
# STK10 = conditions: read-out: apparent Kd, n = 1
# TNK2 = conditions: read-out: apparent Kd; compound concentrations:100 nM and 1000 nM (sheet 'Samples'); n = 1
# PRKD3 = conditions: read-out: apparent Kd; compound concentrations:100 nM and 1000 nM (sheet 'Samples'); n = 1
# [1] = compound concentrations:100 nM and 1000 nM (sheet 'Samples')
compound,measurement,setting,value
O=C1NC(=O)C(N2CCc3ccccc32)=C1c1ccccc1Cl [SB-373598],potency estimated from few doses,CDK7,93.7 nM
same,potency estimated from few doses,CDKL5,1390 nM
same,potency estimated from few doses,ERCC2,114 nM
same,potency estimated from few doses,FER,183 nM
same,potency estimated from few doses,FLT3,1500 nM
same,potency estimated from few doses,LATS1,994 nM
same,potency estimated from few doses,MARK4,884 nM
same,potency estimated from few doses,MYLK3,974 nM
same,potency estimated from few doses,PLK4,273 nM
same,potency estimated from few doses,PRKAA1,273 nM
same,potency estimated from few doses,PRKCD,2190 nM
same,potency estimated from few doses,PRKCQ,1580 nM
same,potency estimated from few doses,PRKD2,1920 nM
same,potency estimated from few doses,PTK2B,129 nM
same,potency estimated from few doses,PTK2,173 nM
same,potency estimated from few doses,RPS6KA6,125 nM
same,potency estimated from few doses,STK10; [1],996 nM
same,potency estimated from few doses,TNK2,108 nM
Cc1ccc(Nc2ccnc(Nc3ccc4c(c3)CS(=O)(=O)C4)n2)cc1O.Cl [GW579362A],potency estimated from few doses,"STK10; compound concentrations: 100 nM and 1000 nM (sheet 'Samples'), CATDS: 3.2691719677524503E-2",950 nM
Cc1cccc(-c2nc(Nc3ccncc3)c3sccc3n2)n1 [GW869641X],potency estimated from few doses,PRKD2,1.4 nM
same,potency estimated from few doses,PRKD3,3.56 nM
same,potency estimated from few doses,STK10; [1],1730 nM
Cl.Cl.NCC(C(=O)Nc1cc(Br)c(-c2ccnc3[nH]ccc23)s1)c1ccccc1.NCC(C(=O)Nc1cc(Br)c(-c2ccnc3[nH]ccc23)s1)c1ccccc1 (centres unmarked) [GSK1269851A],potency estimated from few doses,CDK7,44.7 nM
same,potency estimated from few doses,ERCC2,37.5 nM
same,potency estimated from few doses,FER,56.2 nM
same,potency estimated from few doses,FLT3,1450 nM
same,potency estimated from few doses,PLK4,523 nM
same,potency estimated from few doses,PRKAA1,548 nM
same,potency estimated from few doses,PRKCD,2130 nM
same,potency estimated from few doses,PRKCQ,1130 nM
same,potency estimated from few doses,PTK2B,63.1 nM
same,potency estimated from few doses,PTK2,422 nM
same,potency estimated from few doses,RPS6KA6,364 nM
same,potency estimated from few doses,STK10; [1],2030 nM
same,potency estimated from few doses,TNK2,46.6 nM
